Z-score data for 35 compounds are collected here from PubChem BioAssay.

The assay in a line: HepG2 liver cancer cell viability effects, profiling panel, resazurin fluorescence, 24 h, PK04 Diversity Set (AID 1172). Further: test concentration not given here. To be noted: higher = more signal. In general terms: Alamar Blue is a resazurin reagent that responds to reducing activity.
In turn, `COc1cc2c(cc1O)C(c1cccs1)N(Cc1sc3ccccc3c1Cl)CC2` (stereo not given) displayed a z-score of -1.05. Compound `CC(C)(C)OC(=O)CC[C@]12N=C(c3ccc(OCCCO)cc3)O[C@H]1c1ccccc1N(Cc1ccccc1)C2=O` gave a z-score of 0.851. The value for `O=C1C2C=CC(C(O)c3ccc(I)cc3)N(Nc3ccccc3)C2C(=O)N1c1ccccc1` (stereo not given) was -1.04; that for `C=CCN1C(=O)[C@@]2(O[C@@H](CCO)[C@H]([Si](C)(C)c3ccc(OC)cc3)[C@H]2C)c2cc(N3CCOC3=O)ccc21` was -5.76. For the compound `CCOC(=O)C1=C[C@@H](C(C)(C)C)N(S(=O)(=O)c2ccc(C)cc2)[C@H]1c1cccc(Cl)c1`, the z-score was -0.594. The value for `CO[C@H]1O[C@H](CO)[C@@H](OC(=O)Nc2cccc(F)c2)[C@H](OC(=O)Nc2ccccc2-c2ccccc2)[C@H]1OC(=O)Nc1ccccc1-c1ccccc1` was -4.61; that for `COCC(=C=CC[C@@H](O)c1ccc(OCCO)cc1)CCO` was 1.37. As for `C=CCC(OC(C)=O)[C@@H]1[C@@H](N(Cc2ccc(-c3cccc(C(F)(F)F)c3)o2)C(=O)Cc2ccc(OC)cc2)c2cc(OCCCO)ccc2N1C(=O)Cc1ccc2ccccc2c1` (stereo not given in full), the figure is -0.43; as for `CN1C(=O)[C@@H]2[C@@H](CC(COc3ccccc3)=C([C@H](O)CCc3ccccc3)[C@@H]2CO)C1=O`, 0.358; as for `COc1cc(NN2C(C(O)C3CCCCC3)C=CC3C(=O)N(C)C(=O)C32)cc(OC)c1OC` (stereo not given), -0.721. Take `C=CCC(OC(C)=O)[C@@H]1[C@@H](N(Cc2cccc3ccccc23)C(=O)c2ccc(-c3ccccc3)cc2)c2cc(OCCCO)ccc2N1C(=O)c1ccc(-c2ccccc2)cc1` (stereo not given in full): the z-score was -0.132.

`[N-]=[N+]=NCc1ccccc1C[C@@]1(C(=O)N2CCCCC2)N=C(c2ccc(OCCCO)cc2)O[C@@H]1c1ccccc1CN=[N+]=[N-]` returned a z-score of -0.539. The compound `COC(=O)[C@@]1(Cc2ccc(OC)cc2)[C@H]2c3cc(C(=O)N4CCCC4)n(Cc4ccc(S(C)(=O)=O)cc4)c3C[C@H]2CN1C(=O)c1ccccc1` had a z-score of -0.707. `CCOC(=O)C[C@H]1[C@H](OC(=O)c2ccc(C(=O)c3ccccc3)cc2)[C@@H](NC(=O)CC(C)C)c2cc(OCCCO)ccc2N1C(=O)Cc1ccc(OC)cc1` showed a z-score of -0.204. As for `O=C1C2C=CC(C(O)c3ccco3)N(Nc3ccccc3)C2C(=O)N1c1ccccc1` (stereo not given), the figure is 0.875. The compound `Cc1ccc(F)cc1S(=O)(=O)N[C@@H]1CCN(Cc2cccc3[nH]ccc23)C1` gave a z-score of -0.921. The value for `CCOC(=O)C1=C[C@@H](c2ccccc2)N(S(=O)(=O)c2ccc(C)cc2)[C@H]1c1ccccc1` was -0.443. `COCCOC(=O)N1C(=O)[C@@]2(c3cc(C#CCC(C(=O)OC)C(=O)OC)ccc31)[C@H](c1ccc(OCCO)cc1)N1[C@H](c3ccccc3)[C@H](c3ccccc3)OC(=O)[C@H]1[C@@H]2C(=O)Nc1nc2ccccc2s1` returned a z-score of 1.13.

`COC(=O)[C@@]1(Cc2ccccc2CN=[N+]=[N-])N=C(c2ccc(OCCCO)cc2)O[C@H]1c1ccccc1` gave a z-score of -2.6.

As for `COC(=O)C(CC#Cc1ccc2c(c1)[C@]1(C(=O)N2)[C@H](c2ccc(OCCO)cc2)N2[C@H](c3ccccc3)[C@H](c3ccccc3)OC(=O)[C@H]2[C@@H]1C(=O)N1CCN(c2ncccn2)CC1)C(=O)OC`, the z-score is -0.175. As to `CCCCCCCCCCC(O)C1C=CC2C(=O)N(C)C(=O)C2N1Nc1cc(OC)c(OC)c(OC)c1` (stereo not given), the z-score was -2.36. `C=CCC(OC(C)=O)[C@@H]1[C@@H](N(Cc2ccc(-c3ccccc3)cc2)C(=O)c2ccc(C)cc2)c2cc(OCCCO)ccc2N1C(=O)Cc1ccc2ccccc2c1` (stereo not given in full) gave a z-score of 1.03. The value for `Cc1cccc([C@H]2C[C@H]3C(Br)=C[C@@H]2C(=O)[C@]32CO2)c1` was -0.536; that for `O=C(O)[C@H]1C[C@H]2C(=O)N[C@@H](Cc3ccccc3)C(=O)N2[C@H]1c1cccc(OCCO)c1` was 1.02. The value for `Cc1cccc([C@H]2C[C@H]3C(I)=C[C@@H]2C(=O)[C@]32CO2)c1` was 0.644. Regarding `COc1cc(NN2C(C(O)c3ccc(I)cc3)C=CC3C(=O)N(c4ccccc4)C(=O)C32)cc(OC)c1OC` (stereo not given), the z-score was -1.35.

For `CCN(CC)c1ccc(N2CC=CC34O[C@@H]5/C=C\CCC(C)OC(=O)C5[C@H]3C(=O)N(C(C)CO)[C@@H]4C2=O)cc1` (stereo not given in full), the z-score stood at 0.958. As to `C=CC[C@H](OC(=O)Nc1ccc(SC)cc1)c1ccc(OCCO)cc1`, the z-score was determined as 0.826. `COCCOC(=O)N1C(=O)[C@@]2(c3cc(C#CCCO)ccc31)[C@H](c1ccccc1OCCO)N1[C@H](c3ccccc3)[C@H](c3ccccc3)OC(=O)[C@H]1[C@@H]2C(=O)N1CCCCCCC1`: the z-score came to 0.543. As for `CC(C)C(=C=CC[C@H](O)c1cccc(OCCO)c1)CCO`, the figure is 0.934; as for `CCCCNC(=O)c1ccc(C#C[Si](C(C)C)(C(C)C)C(C)C)c(OC(C)=O)c1`, 0.236. The value for `C[C@@]12COC[C@]13C=C(Br)[C@H](C2)[C@@]1(CO1)C3=O` was 0.138. As for `CC(C)[C@H]1NC(=O)[C@@]23C(=O)N[C@@H](Cc4ccccc4)C2[C@H](C)[C@@]2(C)O[C@H]2C3/C=C/CCC/C=C/CNC(=O)[C@H](Cc2ccccc2)NC1=O` (stereo not given in full), the figure is -1.15. In turn, `COCCCNC(=O)[C@@]1(Sc2ccc(C)cc2)CC(=O)N(C(C)C)[C@@H]1c1ccc(CO)cc1I` showed a z-score of -0.312. The value for `CN(C)CCCCNC(=O)[C@H]1C[C@H]2C(=O)N[C@@H](CCCC[N+](C)(C)C)C(=O)N2[C@H]1c1ccc(O)cc1` was 0.351.
